Rows were chosen to be rich in hits. Some 17% of all compounds tested hit in one or more screens of this group.
ATXN2 expr inh: inhibitors of ATXN2 expression | Potency, µM (top dose mostly 57 µM), without a hit: at the highest dose activity change, negative = inhibition, hits mostly inhibitors | actives 0.72% (n = 360,000) | HEK-293 ATXN2-luciferase reporter, luminescence, 24 h; further: on the % scale 0 is the no-effect control and ±100 the full control effect; nearly all actives have a fitted effect of over 55% in size
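ATXN2-luciferase reporter cells (luciferase flanked by upstream and downstream ATXN2 gene portions) were treated 24 h at 37 °C with compounds at up to 57 uM. SteadyGlo luminescence gave expression; GF-AFC fluorescence gave viability.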
TGFb SMAD3 inh: inhibitors of TGF-b signaling. HepG2 CAGA-GFP TGF-b/SMAD3 reporter, GFP fluorescence, 18 h; TGF-beta stimulated, 500 pg/mL final. Potency, µM (top dose mostly 46.1 µM), without a hit: at the highest dose activity, negative = inhibition, most hits filed as inhibitors. actives 1.2% (n = 410,000). AID 588855; further: on the % scale 0 is the no-effect control and ±100 the full control effect; nearly all actives have a fitted effect of over 65% in size
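HEPG2 CAGA-GFP cells (1000/well, DMEM with 1% FBS) were pre-incubated 2 h at 37 degrees C, given compound by pin tool, then stimulated with TGF-beta at 500 pg/mL final for 18 h before per-cell GFP fluorescence imaging.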
S2 tox: reduces viability in counter-screen for ATXN expression inhibitors; actives 0.49% (n = 400,000); Potency, µM (doses to about 56.7 µM), usual class: cytotoxic; S2 cells (HEK-293 line with an ATXN2-luciferase reporter) viability, CellTiter-Fluor protease fluorescence, 24 h; further: nearly all actives have a fitted effect of over 40% in size
TDP1 cell CPT: growth inhibition of DT40 Tdp1-/-;hTDP1 cells with camptothecin (screen for TDP1 inhibitors); AID 686979; chicken DT40 Tdp1-/-;hTDP1 cells + 20 nM CPT, ATP luminescence, 48 h; Potency, µM (titrated, usually from 46.2 µM), without a hit: at the highest dose activity change, negative = growth inhibition, hits mostly inhibitors; actives 12% (n = 420,000); further: on the % scale 0 is the no-effect control and ±100 the full control effect; nearly all actives have a fitted effect of over 55% in size
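Chicken DT40 Tdp1-/- cells stably complemented with human TDP1 were seeded at 400 cells/well in medium containing 20 nM camptothecin, exposed to pin-transferred compounds, and grown at 37 °C for at least 48 hr. Viability was read as ATP luminescence.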
TDP1 cell noCPT: qHTS for Inhibitors of human tyrosyl-DNA phosphodiesterase 1 (TDP1): qHTS in cells in absence of CPT. AID 686978, 2013. Potency, µM (top dose mostly 46.2 µM), inactives show at the highest dose activity change, negative = growth inhibition, usual class: inhibitors. actives 15% (n = 420,000). DT40 Tdp1-/- hTDP1 cells, no CPT, ATP luminescence, 48 h; further: on the % scale 0 is the no-effect control and ±100 the full control effect; nearly all actives have a fitted effect of over 55% in size
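A cellular qHTS used chicken DT40 cells lacking endogenous Tdp1 but carrying stably transfected human TDP1. Compounds were applied without camptothecin, and cell growth kinetics were judged by ATP-dependent luminescence after ≥48 hr.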
HepG2 tox: counter-screen for TGF-b inhibitors: cytotoxicity in HepG2 cells; AID 588856; HepG2 CAGA-GFP viability, ATP luminescence, 18 h; actives 0.76% (n = 410,000); Potency, µM (top dose mostly 46.1 µM), for the others: at the top dose activity change, negative = cytotoxicity, hits mostly cytotoxic
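HepG2 CAGA-GFP cells (1000/well, DMEM with 1% FBS) received compound, then TGF-beta at 500 pg/mL final, and were incubated 18 hours at 37 degrees C. Viability was read by CellTiter-Glo luminescence. Media-only wells were set as complete cell-killing and DMSO as no toxicity.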
The depositor's hits bear a star; i = inactive; ? = inconclusive; nt = no result shown; [ ] = another dose, or the depositor's remark. The call rests on the fitted dose curve; in most records, active means well fitted curve in the direction sought with a large enough effect; inconclusive means small, poorly fitted or top-dose-only effect, or another doubt; inactive means no such curve, though single readings can be large; an effect the other way counts as inactive or inconclusive. Potency means the concentration at half of the fitted maximal effect.

SMILES	ATXN2 expr inh	TGFb SMAD3 inh	S2 tox	TDP1 cell CPT	TDP1 cell noCPT	HepG2 tox
COC(=O)c1cc2nc(-c3ccc(C)cc3)cc(C(F)(F)F)n2n1	-1%[11.3 µM]	3%	nt	-1%	-1%	16%
CCN(CC)c1cc(CS(=O)c2ccccc2)nc(-c2ccccc2)n1 (stereo not drawn)	-14%	-10%	i	21µM*	?	-22%
O=C(Nc1ccccc1O)c1ccc(NS(=O)(=O)c2cccc3cccnc23)cc1	156%	?	i	4.1µM*	7.3µM*	-45%
NC(=O)CC(NC(=O)Cc1ccc(Br)cc1)c1ccc(N2CCC(Cc3ccccc3)CC2)c([N+](=O)[O-])c1 (stereo not drawn)	?	?	?	?	23µM*	-40%
CC(=O)n1cc([C@H]2C=C(C(N)=O)O[C@@H](OCc3ccc(CO)cc3)C2)c2ccccc21	-8%	9%	i	?	?	2%
CCOc1ccc(CN(CCc2ccc3c(c2)OCO3)Cc2cc(OC)c(OC)cc2OC)cc1	nt	11µM*	nt	?	15µM*	-24%
CCCc1ccc(NC(C)C(=O)Nc2ccc(S(=O)(=O)N3CCOCC3)cc2)cc1 (stereo not drawn)	3%	-3%	?	?	?	-10%
CCOC(=O)[C@]12CCC=C1N(Cc1cccc3ccccc13)C(=O)[C@H](CC(=O)N1CCN(C(=O)C3CC3)CC1)C2	7%	nt	?	?	?	nt
CC(NC(=O)c1cccc(Nc2nc3ccccc3n3nnnc23)c1)c1ccccc1 (stereo not drawn)	1%	?	i	9.2µM*	7.3µM*	6%
Cc1cc(Nc2ccccc2Cl)nc(-c2ccccc2O)n1	-3%	-14%	i	?	?	-7%
COc1cccc(NC(=O)c2ccc3nc(C)sc3c2)c1	nt	14%	?	18µM*	?	6%
CC(C)(C)OC(=O)NCCCCCNC(=O)c1[nH]cnc1C(=O)Nc1ccccc1	?	?	?	?	15µM*	-28%
CN(C)c1ccc(-c2nc(NC3CCNCC3)c3ccccc3n2)cc1	nt	nt	nt	1.3µM*	1.2µM*	nt
O=[N+]([O-])c1cc2c(cc1/C=N/Nc1nc(N3CCCC3)nc(N3CCCC3)n1)OCO2	-36%[11.3 µM]	-13%	i	0%	-23%	5%
CCCCn1nnnc1C(c1ccccc1)N1CCN(c2ncc(C(F)(F)F)cc2Cl)CC1 (stereo not drawn)	-9%	nt	i	?	18µM*	nt
O=C(COc1ccc(Cl)cc1Cl)N(c1ccccn1)C1CCCCC1	10%	-17%	i	26µM*	?	-31%
Cc1ccc2nc(-c3cccc(Br)c3)cc(C(=O)NC3CC3)c2c1	2%	2%	?	?	?	0%
Cc1c(NC(=S)NC(=O)c2ccco2)cccc1-c1nc2ncccc2o1	-18%	-25%	i	1%	?	6%
CC(C)N(c1ccccc1)c1ccc(NC(=O)C2CCCO2)cc1 (stereo not drawn)	-2%	?	i	?	16µM*	-5%
Cn1c(=O)n(C)c2cc([N+](=O)[O-])c(N3CCN(C(=O)c4ccccc4)CC3)cc21	2%	17%	i	15µM*	18µM*	6%
Cc1cc(C)c(NC(=O)c2cccc3c2C(=O)N(C2CCCCC2)C3)c(C)c1	-22%	16%	i	?	16µM*	5%
CCCCN(CCCC)C(=S)N/N=C/c1c(C)[nH]n(-c2ccccc2)c1=O	?	?	i	2.1µM*	2.6µM*	-21%
CCc1cccc(NC(=O)CC2Oc3ccc(C)cc3NC2=O)c1 (stereo not drawn)	nt	-7%	nt	-9%	0%	-20%
OC(c1ccc(F)c(F)c1)c1nc(-c2ccc(Cl)cc2)cs1 (stereo not drawn)	-13%	?	i	?	16µM*	-53%
COc1ccc(Nc2cc(C(=O)NCCCN3CCOCC3)c3ccccc3n2)cc1OC	1%	-16%	i	29µM*	?	-24%
SMILES	ATXN2 expr inh	TGFb SMAD3 inh	S2 tox	TDP1 cell CPT	TDP1 cell noCPT	HepG2 tox
Cc1cc2c(cc1C)NC(CC(=O)Nc1ccccc1)C(=O)N2 (stereo not drawn)	-5%	-1%	nt	16µM*	26µM*	-94%
Cn1cccc1Cc1nnc(SCC(=O)NC2CCCCC2)n1CCc1ccccc1	-14%	7%	i	?	?	-2%
CN1C(=O)/C(=C\c2ccccc2F)Sc2ccc(C(=O)NC3CCN(Cc4ccccc4)CC3)cc21	?	?	i	18µM*	23µM*	-98%
CS(=O)(=O)c1ccc(-c2cnc3c(NC=O)cc(-c4ccsc4)cn23)cc1	-11%	-2%	i	23µM*	18µM*	-12%
C=CCOc1nc2c(c(=O)n(Cc3ccc(Cl)cc3)c(=O)n2C)n1C	-9%	-24%	i	?	12µM*	-41%
CCOC(=O)c1c(C)[nH]c(CCC(=O)NCCCN2CCN(c3ccc(F)cc3)CC2)c1C	nt	-22%	nt	21µM*	10µM*	-31%
COc1ccccc1CNC(=O)C1CCN(C2=NS(=O)(=O)C(c3ccc(C)c(C)c3)=C2C)CC1	-34%	?	i	16µM*	18µM*	-59%

Bioassay records from PubChem BioAssay.
